Screening results (PubChem)
A selection: hits, their analogues and other compounds. The true share with any hit is near 19%.
HT1080 IDH1KD tx: toxicity to HT-1080 IDH1 knockdown cells (counter line); Potency, µM (top dose mostly 46.1 µM), inactives show at the highest dose activity, negative = toxicity, actives largely listed as cytotoxic; 360,000 compounds, 2% hits; HT-1080 IDH1 knockdown viability, ATP luminescence, 48 h;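 also: 0% = DMSO wells and -100% = cell-free medium wells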
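CellTiter-Glo luminescence after 48 h compound exposure at 37 degrees C of IDH1-knockdown HT-1080 cells in 5% FBS RPMI. %Activity scaled between DMSO wells and cell-free media wells, with curves fitted and assigned curve classes.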
DT40 TDP1 CPT: DT40-hTDP1 cell growth loss with CPT; chicken DT40 Tdp1-/-;hTDP1 cells + 20 nM CPT, ATP luminescence, 48 h; Potency, µM (titrated, usually from 46.2 µM), for the others: at the top dose activity change, negative = growth inhibition, most hits filed as inhibitors; 420,000 compounds, 12% hits; also: nearly all actives have a fitted effect of over 55% in size
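Chicken DT40 Tdp1-/- cells stably complemented with human TDP1 were seeded at 400 cells/well in medium containing 20 nM camptothecin, exposed to pin-transferred compounds, and grown at 37 °C for at least 48 hr. Viability was read as ATP luminescence.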
KB-V1 cytotox: KB-V1 MDR subline cytotoxicity. Potency, µM (doses to about 46.1 µM), most hits filed as cytotoxic. 400,000 compounds, 3.4% hits. KB-V1 MDR cells viability, CellTiter-Glo, 72 h; also: nearly all actives have a fitted effect of over 60% in size
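Cells of the MDR subline KB-V1 are plated, dosed with compound at multiple concentrations, and incubated 72 h at 37 degrees C; CellTiter-Glo is then added and luminescence read after 10 min.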
KB-3-1 cytotox: kills parental KB-3-1 adenocarcinoma cells; KB-3-1 viability, CellTiter-Glo ATP luminescence, 72 h; Potency, µM (doses to about 46.1 µM), hits mostly cytotoxic; 400,000 compounds, 1.4% hits; also: nearly all actives have a fitted effect of over 60% in size
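KB-3-1 cells, DMEM (no phenol red) + 10% FBS; compound by pin transfer, 72 h, 37 °C. Readout: CellTiter-Glo luminescence after 10 min. Data normalized, curve-fitted.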
TDP1 cell noCPT: qHTS for Inhibitors of human tyrosyl-DNA phosphodiesterase 1 (TDP1): qHTS in cells in absence of CPT; DT40 Tdp1-/- hTDP1 cells, no CPT, ATP luminescence, 48 h; Potency, µM (doses to about 46.2 µM), for the others: at the highest dose activity change, negative = growth inhibition, usual class: inhibitors; 420,000 compounds, 15% hits; AID 686978, 2013; also: nearly all actives have a fitted effect of over 55% in size
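Growth of hTDP1-complemented DT40 Tdp1-knockout cells is measured by ATP luminescence after at least 48 hr compound exposure at 37 °C, with DMSO substituting for the 20 nM CPT used in the parallel screen.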
HT1080NT lethal: kills 2HG-producing HT-1080-NT fibrosarcoma cells; HT-1080-NT fibrosarcoma viability, CellTiter-Glo ATP luminescence, 48 h; 360,000 compounds, 1.6% hits; Potency, µM (titrated, usually from 46.1 µM), without a hit: at the top dose activity, negative = less viability, actives largely listed as cytotoxic;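 also: NT is the 2HG producing partner of a matched IDH1 knockdown line; 0% = DMSO-treated cells and -100% = media-only wells without cells; nearly all actives have a fitted effect of over 55% in size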
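Viability by CellTiter-Glo luminescence after 48 h compound exposure at 37C of HT-1080-NT cells (750/well, RPMI, 5% FBS). % activity scaled between DMSO wells and medium-only wells, then curve-fitted and categorized by curve class.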
Numbers without * were called inactive; i = inactive; ? = inconclusive; . = no result given; [ ] = dose if it differs, or a comment. Calls follow the shape of the dose curve; as a rule, active = well fitted curve in the direction sought with a large enough effect; inconclusive = small, poorly fitted or top-dose-only effect, or another doubt; inactive = no such curve, though single readings can be large; an effect the other way counts as inactive or inconclusive. Unless noted, % is scaled to controls: 0 for no effect and ±100 for the full control effect; potency is read from the fitted curve at half-maximal effect.

SMILES	HT1080 IDH1KD tx	DT40 TDP1 CPT	KB-V1 cytotox	KB-3-1 cytotox	TDP1 cell noCPT	HT1080NT lethal
O=C(NCCCO)c1cc2c([nH]c3ccccc32)c(-c2ccccc2)n1	-24%	15µM*	?	?	13µM*	-10%
CC(C)c1nc(SCC(=O)N2CCCC2)c2ccccc2n1	-29%	-9%	21µM*	i	?	-7%
O=C(CCCCCn1c(=O)[nH]c2ccccc2c1=O)NCc1cccc(Cl)c1	.	-19%	i	i	-25%	.
O=P1(O)Cc2ccccc2-c2ccccc21	13%	7%	i	i	1%	1%
COc1cc(/C=N/NC(=O)c2nc(-c3ccccc3)n(-c3ccccc3)n2)ccc1O	7%	5%	i	i	-23%	-4%
FC(F)C(F)(F)c1cc(-c2ccc(Cl)cc2)n[nH]1	?	18µM*	?	i	18µM*	?
COCc1nnc(NC(=O)c2ccc(S(=O)(=O)N(C)Cc3ccccc3)cc2)o1	-18%	?	i	?	?	?
COc1cccc(-c2cc(C(=O)N3CCN(C(c4ccccc4)c4ccccc4)CC3)no2)c1	-4%	21µM*	i	i	26µM*	-15%
Cc1cccc(S(=O)(=O)Nc2ccc(-c3nc4ccc(C)cc4s3)cc2)c1	-29%	?	i	i	29µM*	-28%
COc1ccc2[nH]cc(/C=N/NS(=O)(=O)c3ccc(C)cc3)c2c1	-7%	15µM*	i	i	13µM*	?
COc1cc(NC(=O)c2cc(C)nc3ccccc23)cc(OC)c1OC	-14%	-16%	i	i	-7%	-13%
CC(=O)CSc1ccc(-c2nc3ccccc3[nH]2)cn1	9.2µM*	10µM*	9.2µM*	?	8.2µM*	?
O=C(NCC1CCCO1)c1ccc([N+](=O)[O-])o1 (stereo not drawn)	-28%	?	?	21µM*	-8%	?
O=C(Cc1ccccc1)c1c[nH]c(C(=O)NC2CCCC2)c1	14%	-19%	?	i	-13%	20%
COc1ccc(S(=O)(=O)N(Cc2cc3cc(C)ccc3[nH]c2=O)CC2CCCO2)cc1 (stereo not drawn)	7%	?	7.3µM*	i	21µM*	5%
CN(C)CCCN(C(=O)CCc1ccccc1)c1nc2ccc(Cl)cc2s1	16µM*	23µM*	23µM*	?	23µM*	23µM*
O=C(COc1ccc(Cl)cc1Cl)NNC(=S)NC(=O)c1ccco1	?	?	?	i	?	-4%
CCCCCCCN1C2=NCCN2c2ccccc21	-12%	12µM*	i	?	18µM*	-19%
COc1cc(CC(=O)Nc2ccc(N3CCOCC3)cc2)cc(OC)c1OC	0%	3%	i	i	-24%	2%
COc1ccc(OCCn2cc(/C(N)=N/O)c3ccccc32)cc1	5%	-17%	i	i	?	5%
CN(C(=O)C1CCCC1)C1CCS(=O)(=O)C1 (stereo not drawn)	-4%	-4%	i	i	0%	2%
COc1ccc(/C=N/NC(=O)c2cccnc2)cc1O	17%	0%	i	i	-2%	7%
Cc1ccc(Nc2nc3ccccc3c3nncn23)c(Cl)c1	.	-24%	i	i	-25%	.
CC(=O)N(C)Cc1ccc(C(=O)CCl)cc1	-16%	1µM*	i	i	0.92µM*	-2%
COc1ccc(N(CC(=O)NCCc2ccc(OC)c(OC)c2)S(=O)(=O)c2c(C)noc2C)cc1	4%	3%	i	i	0%	4%
SMILES	HT1080 IDH1KD tx	DT40 TDP1 CPT	KB-V1 cytotox	KB-3-1 cytotox	TDP1 cell noCPT	HT1080NT lethal
Cc1cc(C)cc(NC(=O)CSc2nc(-c3ccccc3)c3cc(F)ccc3n2)c1	.	18µM*	.	.	18µM*	.
O=C(CN1N=C(c2ccc(Cl)cc2)CCC1=O)NCc1cccnc1	25%	0%	i	i	-5%	18%
C=CCc1ccc(O)c(-c2cc(CC=C)ccc2O)c1	-8%	15µM*	i	i	21µM*	7%
CCc1c(C)sc2c1CCN(Cc1ccc(F)cc1)C2c1ccccc1 (stereo not drawn)	.	?	i	?	4.6µM*	.
CN1CCN2c3ncccc3Cc3ccccc3C2C1 (stereo not drawn)	0%	16%	i	i	11%	15%
CC(=O)Nc1cccc(NC(=O)c2cccc(Cl)c2)c1	16%	-15%	i	i	-6%	14%
